CHRM4 antagonist: human M4 muscarinic receptor antagonists, primary screen, CHO cells, Fluo-8 calcium fluorescence. CHO-hM4 cells, ACh EC80. AID 624125, 2012. actives 0.73% (n = 360,000). inhibition, % at 3 µM. Muscarinic acetylcholine receptor M4 (Homo sapiens), P08173;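 active means inhibition above its plate's cutoff, the mean inhibition of sample wells plus 3 SD, cut at about 27% in these data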;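 further: 0% = acetylcholine EC80 with DMSO and 100% = DMSO without agonist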
CHO-K1 Ca ag: counter-screen for M1 agonists: effect in parental CHO-K1 cells; Fluo-8 calcium fluorescence; scaled to maximal ATP response, vehicle zero; AID 602248, 2012; actives 0.48% (n = 360,000); activation, % at 3 µM; in the data active means activation above about 15%;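 further: untransfected CHO-K1 host cells lacking M1 receptor as counterscreen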
CHO-K1 Ca antag: M1 antagonist counterscreen hit in parental CHO-K1 cells | inhibition, % at 3 µM | ATP-induced calcium, Fluo-8 fluorescence | actives 0.6% (n = 360,000);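 active means inhibition above a per-plate cutoff, the plate's mean sample inhibition plus 3 SD, cut at about 24% in these data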;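 further: 0% = DMSO plus EC80 ATP and 100% = DMSO alone without ATP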
CHO-K1 Ca PAM: nonselective calcium activators in parental CHO-K1 cells, primary screen, counter-screen for M1 PAM project, cell-based, Fluo-8 calcium fluorescence, full deck, 1536-well. activation, % at 3 µM. ATP EC20; 0% at ATP EC20, 100% at ATP max. actives 0.02% (n = 360,000);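 active means activation above the run cutoff, the mean activation of all test compounds plus 3 SD, cut at about 40% in these data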;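 further: peak over basal fluorescence ratio in a 140 s read after ATP addition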
M4 PAM: human M4 muscarinic receptor positive allosteric modulators, primary screen, CHO-K1 cells, Fluo-8 calcium fluorescence. actives 0.4% (n = 360,000). activation, % at 3 µM. CHO-K1 hM4/Gqi5, ACh EC20; 0% = ACh EC20, 100% = maximal ACh;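 active means activation above its plate's cutoff, the mean activation of sample wells plus 3 SD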
M4 ag: human M4 muscarinic receptor agonists, primary screen, CHO-K1 cells, Fluo-8 calcium fluorescence | Muscarinic acetylcholine receptor M4 (Homo sapiens), P08173 | CHO-K1 hM4/Gqi5; vehicle 0%, full acetylcholine response 100% | activation, % at 3 µM | actives 0.14% (n = 360,000) | AID 624127, 2012;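 active means activation above the run mean over all test wells plus 3 SD, cut at about 32% in these data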;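 further: peak over basal fluorescence ratio per well then scaled between controls; 0% = DMSO wells and 100% = acetylcholine at EC100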
An asterisk follows results filed as active; . = no result shown; ! = a repeat was not active. This is a sample that favours compounds with a hit; in the whole collection about 2% have one here.

SMILES	CHRM4 antagonist	CHO-K1 Ca ag	CHO-K1 Ca antag	CHO-K1 Ca PAM	M4 PAM	M4 ag
COc1ccc2ccc(=O)oc2c1CC=C(C)C	-11	-1	2	2	11	-2
Cc1ccc(S(=O)(=O)NC(=O)NCc2ccccc2)cc1	0	0	28*	-9	-2	1
O=C(O)c1ccc(Nc2nc(-c3ccccc3)cs2)cc1	-3	2	-7	20	9	8
CCCCn1c(N)c(N(CC)C(=O)c2ccc(C)cc2)c(=O)[nH]c1=O	6	1	-15	12	5	0
CCn1c(=O)c(C(=O)NNC(=O)c2ccccc2)c(O)c2ccccc21	3	19*	2	-8	0	12
COc1cc(/C=C/C(=O)OCC(=O)Nc2cccc(F)c2)ccc1O	-3	6	-3	11	-1	20
O=C(NCCCN1CCOCC1)C1(c2ccccc2)CCCC1	-9	0	-10	24	8	0
COc1ccc(C(C(=O)NC2CCCC2)N(Cc2ccccc2)C(=O)CNC(=O)c2ccco2)cc1 (stereo not drawn)	-5	1	32*	-4	-2	5
CC(=O)Cc1c(C(=O)O)c(C)nn1-c1ccccc1	5	-1	26*	-15	-4	1
COc1ccc(N2C(=O)CSC2c2ccc(F)c(F)c2)cc1 (stereo not drawn)	12	3	9	-6	-9	1
Cc1ccc(C)c(NC(=O)Cn2cc(C(=O)C3CC3)c3ccccc32)c1	5	3	25*	6	2	6
CN1/C(=C\C(=O)c2cccnc2)C(C)(C)c2ccccc21	3	3	-1	12	-6	8
O=C1C=C(OCCF)CC(c2ccc(Br)cc2)O1 (stereo not drawn)	-4	.	.	.	13	2
CO/N=C/c1ccc(N2CCN(C(=O)c3cccc(C(F)(F)F)c3)CC2)c([N+](=O)[O-])c1	28*	4	-3	-1	13	17
COc1ccc(Cc2nc3ccccc3[nH]2)cc1OC	5	0	47*	-3	-4	3
NC(=O)c1ccsc1NC(=O)c1cccs1	-15	2	7	0	4	1
O=C(CCCOc1ccccc1)Nc1cccnc1	-6	1	-11	15	-3	2
CCCC(=O)c1ccc(N2CCN(C(=O)c3cccs3)CC2)c(F)c1	16	15*	11	-11	-16	24
Cc1ccccc1NS(=O)(=O)c1ccc(C(=O)N2CCN(S(=O)(=O)c3ccccc3)CC2)cc1	-6	1	-2	-7	0	2
O=C(OCc1ccccc1)N1CCC2CC1c1cc(N3CCCCC3)ccc12 (stereo not drawn)	17	0	-11	13	-12	-2
Cc1ccc(NS(=O)(=O)c2ccc(C(=O)NCc3ccccn3)cc2)cc1	5	19*	-4	0	-8	15
CC(C)CN1CCC(=O)N(CCOc2ccccc2)CC1	-5	0	5	-17	7	1
CCC(Oc1ccccc1OC)C(=O)Nc1ccc2c(c1)OCCO2 (stereo not drawn)	-10	2	-13	16	2	1
C/C(CC(=O)NCc1ccccc1)=N\NC(=O)c1cnccn1	7	1	-18	24	31*	2
CC(Sc1ccc(S(=O)(=O)N2CCOCC2)cc1[N+](=O)[O-])C(=O)O (stereo not drawn)	-12	0	-10	23	23*	2
CSc1ncc(CN2CCN(C3CCCC3)C(CCO)C2)cn1 (stereo not drawn)	42*	13	-2	15	-41	0
